{
  "source": "PubChem BioAssay (Tox21)",
  "note": "Records with an inconclusive call do not appear. Unmarked numbers belong to inactive results. The call rests on the fitted dose curve; in most records, active means well fitted activation curve with a large enough effect in the signal ratio in the repeat runs (not every such curve was filed as active); inconclusive means weak or mixed curves, or effect the other way; inactive means flat fitted curve, though single readings scatter; the % refers to the signal ratio. On the % scale 0 is the no-effect control and ±100 the full control effect.",
  "data": [
    {"molecular_target": "Estrogen receptor beta (Homo sapiens) (UniProt Q92731)", "sequence (Q92731 whole entry, looked up)": "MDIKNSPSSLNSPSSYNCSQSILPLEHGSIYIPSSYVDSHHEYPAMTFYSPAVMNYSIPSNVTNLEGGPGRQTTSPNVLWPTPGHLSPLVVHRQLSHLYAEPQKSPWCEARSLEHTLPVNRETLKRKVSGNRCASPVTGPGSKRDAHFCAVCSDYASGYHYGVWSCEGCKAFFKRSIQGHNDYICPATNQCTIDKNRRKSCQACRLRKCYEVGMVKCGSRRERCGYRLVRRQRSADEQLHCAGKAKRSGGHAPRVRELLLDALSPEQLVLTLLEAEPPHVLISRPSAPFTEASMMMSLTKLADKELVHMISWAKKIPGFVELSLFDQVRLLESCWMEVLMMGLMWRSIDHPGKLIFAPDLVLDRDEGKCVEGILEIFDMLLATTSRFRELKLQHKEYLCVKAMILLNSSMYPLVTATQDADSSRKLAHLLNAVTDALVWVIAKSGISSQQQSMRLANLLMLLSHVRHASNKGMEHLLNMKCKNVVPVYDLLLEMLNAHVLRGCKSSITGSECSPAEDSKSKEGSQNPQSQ", "test": "qHTS assay to identify small molecule agonists of the estrogen receptor beta (ER-beta) signaling pathway (AID 1259377)", "conditions": "ER-beta-UAS-bla HEK293T, beta-lactamase FRET ratio, 16 h; series mostly up to 92.4 µM; activation: at the top concentration", "excerpt": "U.S. Tox21 Program National Center for Advancing Translational Sciences [NCATS] NIH Chemical Genomics Center [NCGC] U.S. Environmental Protection Agency [EPA] National Institutes of Environmental Health Sciences [NIEHS] National Toxicology Program [NTP] U.S. Food and Drug Administration [FDA] Tox21 Assay Overview: Estrogen receptor (ER), a nuclear hormone receptor, plays an important role in development, metabolic homeostasis and reproduction. Two subtypes of ER, ER-alpha and ER-beta, have similar expression patterns with some uniqueness in both types. Endocrine disrupting chemicals (EDCs) and their interactions with steroid hormone receptors like ER causes disruption of normal endocrine function. To identify the compounds that activate ER signaling, an ER beta-UAS-bla GripTite cell line (Life technologies, Madison, WI, USA) containing a beta-lactamase reporter gene under the control of an Upstream Activator Sequence (UAS) was used to screen Tox21 10K compound library.\nTox21 Assay Protocol Summary: ER-beta-UAS-bla HEK293T cells were dispensed at 2,000 cells/5 uL of assay medium containing 2% charcoal stripped FBS per well into black wall/clear-bottom 1536-well plates using a Multidrop Combi (ThermoFisher Scientific, Waltham, MA) dispenser. After the assay plates were incubated at a 37C and 5% CO2 for 6 hr, 23 nL of compounds dissolved in DMSO, positive controls or DMSO only was transferred to the assay plate by a Pintool station (Kalypsys, San Diego, CA). The plates were incubated at 37C and 5% CO2 for 16 hr. Then 1 uL of LiveBLAzerTM B/G FRET substrate was added using a BioRAPTR FRD (Flying Reagent Dispenser, Aurora Discovery, San Diego, CA). After the plates were incubated at room temperature for 2 hours, fluorescence intensity was measured by an Envision plate reader (PerkinElmer, Shelton, CT).", "values": [
      {"smiles": "Fc1cc(Br)ccc1CBr", "activation": "-0.704% [at 42.5 µM]"},
      {"smiles": "CC(C)NCC(O)c1ccc(N)c(C#N)c1", "note": "(stereo not given)", "activation": "-0.599% [at 42.5 µM]"},
      {"smiles": "CCOP(=S)(OCC)Oc1cc(-c2ccccc2)on1", "activation": "-0.889%"},
      {"smiles": "CCc1cc2c(s1)-n1c(C)nnc1CN=C2c1ccccc1Cl", "activation": "2.14% [at 42.5 µM]"},
      {"smiles": "N#Cc1ccncc1", "activation": "4.38%"},
      {"smiles": "CC(CC(C#N)(c1ccccc1)c1ccccc1)N(C)C", "note": "(stereo not given)", "activation": "-2.96%"},
      {"smiles": "CC1CN1P(=O)(N1CC1C)N1CC1C", "note": "(stereo not given)", "activation": "-0.767%"},
      {"smiles": "CNCC(=O)c1ccc(O)c(O)c1", "activation": "5.19% [at 42.5 µM]"},
      {"smiles": "CCCCc1c(C)nc(NCC)[nH]c1=O", "activation": "7.75%"},
      {"smiles": "Cc1coc2c1CCC(C)C2", "note": "(stereo not given)", "activation": "0.574%"},
      {"smiles": "ClCC(Cl)(Cl)Cl", "activation": "14.3%"},
      {"smiles": "CCOC(=O)C(c1c(O)c2ccccc2oc1=O)c1c(O)c2ccccc2oc1=O", "activation": "-1.87% [at 42.5 µM]"},
      {"smiles": "CCC(=O)c1ccccc1", "activation": "0.964%"},
      {"smiles": "CC(C=O)Cc1ccc2c(c1)OCO2", "note": "(stereo not given)", "activation": "4.46%"},
      {"smiles": "CCCCOC(=O)c1ccccc1C(=O)O", "activation": "0.0914%"},
      {"smiles": "O=C(Cc1ccccc1)OCc1ccccc1", "activation": "-0.811%"},
      {"smiles": "CCN(CC)c1nc(C)cc(OP(=S)(OC)OC)n1", "activation": "-0.014%"},
      {"smiles": "COC(=O)C1=CCCN(C)C1", "activation": "3.53% [at 42.5 µM]"},
      {"smiles": "Nc1cnn(-c2ccccc2)c(=O)c1Cl", "activation": "7.48%"},
      {"smiles": "CCCCC(=O)Cl", "activation": "-0.932%"},
      {"smiles": "CCCCOC(=O)c1ccccc1N", "activation": "8.79%"},
      {"smiles": "O=C(Nc1ccccc1)c1ccccc1I", "activation": "-0.391%"},
      {"smiles": "CCN(Cc1ccc(Cl)nc1)/C(=C/[N+](=O)[O-])NC", "activation": "6.55% [at 42.5 µM]"},
      {"smiles": "C=CC1CC=CCC1", "note": "(stereo not given)", "activation": "1.2%"},
      {"smiles": "CC1COC2(c3ccccc3Cl)c3cc(Cl)ccc3NC(=O)CN12", "note": "(stereo not given)", "activation": "0.71% [at 42.5 µM]"},
      {"smiles": "CCOP(=O)(N=C1SCCS1)OCC", "activation": "-1.63%"},
      {"smiles": "COc1cc(OC)nc(NC(=O)NS(=O)(=O)c2ncccc2C(=O)N(C)C)n1", "activation": "2.65%"},
      {"smiles": "O=C(O)c1cccc(Cl)c1", "activation": "1.02%"},
      {"smiles": "CNC(=O)Oc1c(C(C)(C)C)cc(C)cc1C(C)(C)C", "activation": "-0.652%"},
      {"smiles": "CC1=C(C(=O)O)N2C(=O)[C@@H](N)[C@H]2SC1", "activation": "1.69% [at 19 µM]"},
      {"smiles": "OC(c1ccccc1)(c1ccccc1)C1CCNCC1", "activation": "-1.31% [at 42.5 µM]"},
      {"smiles": "CC(N)=S", "activation": "1.27%"},
      {"smiles": "NC(=S)C(N)=S", "activation": "-1.86%"},
      {"smiles": "CCN(CC)C(=O)[C@@H]1C=C2c3cccc4[nH]cc(c34)C[C@H]2N(C)C1", "activation": "-3.39% [at 240 µM]"},
      {"smiles": "COC(=O)C(C)Oc1ccc(Oc2ccc(Cl)cc2Cl)cc1", "note": "(stereo not given)", "activation": "-3.81%"},
      {"smiles": "N#CCBr", "activation": "-3.12%"},
      {"smiles": "COC(=O)c1c(C(F)F)nc(C(F)(F)F)c(C2=NCCS2)c1CC(C)C", "activation": "-1.17%"},
      {"smiles": "Nc1n[nH]c(N)n1", "activation": "0.77%"},
      {"smiles": "CCCCCCI", "activation": "0.881%"},
      {"smiles": "CN/C(=N\\[N+](=O)[O-])NCC1CCOC1", "note": "(stereo not given)", "activation": "2.27%"}
    ]}
  ]
}
